In PubChem BioAssay (EPA / NIEHS) one finds outcome and AC50 data, which are given here for 14 molecules.

The source made the active and inactive calls. The calls were made as follows: active = hit-call score of the fitted dose curve at least 0.9, where 1 is the maximum; inconclusive = response in the unintended direction; inactive = score below 0.9.

Androgen Receptor/SRC-1 Co-activator, AR (gene 367), sequence (P10275 whole entry, looked up, the tested form may be a part): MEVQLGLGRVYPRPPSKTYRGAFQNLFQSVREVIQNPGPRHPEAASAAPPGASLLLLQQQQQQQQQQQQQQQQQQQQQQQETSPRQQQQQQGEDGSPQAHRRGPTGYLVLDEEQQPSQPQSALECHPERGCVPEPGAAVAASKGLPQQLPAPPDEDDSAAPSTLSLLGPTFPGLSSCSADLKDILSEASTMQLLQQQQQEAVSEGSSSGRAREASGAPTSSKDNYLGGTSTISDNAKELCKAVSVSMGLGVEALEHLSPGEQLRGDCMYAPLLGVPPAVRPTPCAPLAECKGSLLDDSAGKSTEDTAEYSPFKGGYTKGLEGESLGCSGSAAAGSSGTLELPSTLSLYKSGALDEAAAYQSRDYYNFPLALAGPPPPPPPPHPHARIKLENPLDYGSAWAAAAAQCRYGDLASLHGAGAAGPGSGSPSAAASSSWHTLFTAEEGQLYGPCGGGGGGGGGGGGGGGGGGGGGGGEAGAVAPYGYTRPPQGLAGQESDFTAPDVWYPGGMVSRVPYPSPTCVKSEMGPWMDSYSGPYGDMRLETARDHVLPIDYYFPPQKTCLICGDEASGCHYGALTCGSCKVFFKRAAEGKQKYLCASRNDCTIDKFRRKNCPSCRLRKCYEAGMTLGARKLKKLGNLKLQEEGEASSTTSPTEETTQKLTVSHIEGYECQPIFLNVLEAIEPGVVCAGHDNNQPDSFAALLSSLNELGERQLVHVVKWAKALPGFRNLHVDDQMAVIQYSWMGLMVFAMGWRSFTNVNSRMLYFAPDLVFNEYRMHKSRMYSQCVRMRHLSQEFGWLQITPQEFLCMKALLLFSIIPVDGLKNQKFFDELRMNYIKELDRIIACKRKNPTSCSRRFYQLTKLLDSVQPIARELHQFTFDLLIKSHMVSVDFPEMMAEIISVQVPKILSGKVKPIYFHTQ

The test has as its target Androgen Receptor/SRC-1 Co-activator, AR (gene 367) (UniProt P10275). Put plainly: OT_AR_ARSRC1_0960: Odyssey Thera (OT) 16-hour HEK293T Protein-Complementation Assay for Androgen Receptor/SRC-1 Co-activator (AID 2283353).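 Also: actives raise the signal above DMSO so potency reflects increased AR and SRC-1 complex.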 The procedure: OT_AR_ARSRC1_0960 is a cell-based, single-readout assay that uses HEK293T, a human kidney cell line, with measurements taken at 16 hours after chemical dosing in a 384-well plate.OT_AR_ARSRC1_0960 is one of one assay component(s) measured or calculated from the OT_AR_ARSRC1_0960 assay. It is designed to make measurements of protein fragment complementation, a form of binding reporter, as detected with fluorescence intensity signals by Protein-fragment Complementation technology.Data from the assay component OT_AR_ARSRC1_0960 was analyzed into 1 assay endpoint. This assay endpoint, OT_AR_ARSRC1_0960, was analyzed in the positive analysis fitting direction relative to DMSO as the negative control and baseline of activity. Using a type of binding reporter, measures of receptor for gain-of-signal activity can be used to understand the binding at the pathway-level as they relate to the gene AR. Furthermore, this assay endpoint can be referred to as a primary readout, because the performed assay has only produced 1 assay endpoint. To generalize the intended target to other relatable targets, this assay endpoint is annotated to the nuclear receptor intended target family, where the subfamily is steroidal.
Protein-fragment complementation assay, or PCA, is a method for the identification and quantification of protein-protein interactions. In the PCA, the proteins of interest ("bait" and "prey") are each covalently linked to fragments of a third protein (e.g. DHFR, which acts as a "reporter"). Interaction between the bait and the prey proteins brings the fragments of the reporter protein in close proximity to allow them to form a functional reporter protein whose activity can be measured. The OT AR / SRC-1 assay assessed androgen receptor chemical interactions using a rapidly maturing, intensely fluorescent mutant of YFP known as Venus, rationally dissected into two separate fragments. […] Fusion constructs were transfected into HEK293T cells with a (Gly4Ser)2 linker between the AR/SRC-1 and YFP fragment genes to facilitate complementation when interacting proteins bring fragments into close proximity. The construct is stably expressed in HEK293T cells. […] Images were acquired on an Evotec Opera at 2 wavelengths (488 and 635nm), and the ratio of fluorescence in the nucleus relative to fluorescence in the cytoplasm (N/C Ratio) in the 488nm channel was calculated for a minimum of 400 cells per image. Both agonists and antagonists of the AR receptor induce nuclear translocation to varying degrees. […] The OT AR/SRC-1 assay was also run for 16 hours (see description for OT_AR_ARSRC1_0960).
Consider `CCOC(=O)CC(SP(=S)(OC)OC)C(=O)OCC` (centres undefined), for which the call was inactive.
Same read-out and setting: next, `CC1=C(C(=O)Nc2ccccc2)SCCO1`: “inactive”.
Broadly, the AC50 is the concentration giving half of the maximal activity seen. As to `CC(C)Oc1cc(-n2nc(C(C)(C)C)oc2=O)c(Cl)cc1Cl`, the AC50 was 31.3 µM (active).
The same measure, in the same setting: next, `Cc1ccc(-c2c(Cl)nc(C#N)n2S(=O)(=O)N(C)C)cc1`: 27.1 µM (active).
For `O=C(Nc1ccccc1)Nc1ccnc(Cl)c1`, the result was inactive.
Still for that read-out and setting: next, `N#Cc1cc(Br)c(O)c(Br)c1`: “inactive”.
Consider `CN(C)C(=S)SSC(=S)N(C)C`, for which the AC50 was 26.2 µM (active).
`Cc1cc(Cl)ccc1OCC(=O)O`: the outcome was inactive.
For the molecule `CCCC1COC(Cn2cncn2)(c2ccc(Cl)cc2Cl)O1` (centres undefined), the AC50 is 34.3 µM (active).
In the case of `CO/C=C(/C(=O)OC)c1ccccc1Oc1cc(Oc2ccccc2C#N)ncn1`, the outcome was inactive.
With `CCON=C(CC)C1=C(O)CC(c2c(C)cc(C)cc2C)CC1=O` (centres undefined), the molecule was classed as inactive.
Regarding `CS/C(C)=N/OC(=O)N(C)SN(C)C(=O)O/N=C(\C)SC`, the AC50 is 78.2 µM (active).
The same measure, in the same setting: for `N#Cc1nn(-c2c(Cl)cc(C(F)(F)F)cc2Cl)c(N)c1S(=O)C(F)(F)F` (centres undefined) the value was 22.7 µM (active).
For `CCCCNC(=O)n1c(NC(=O)OC)nc2ccccc21`, the result was inactive.
